Experimental data as given in PubChem BioAssay (NCATS).
Records with an inconclusive call do not appear. The source made the active and inactive calls. Calls follow the shape of the dose curve; as a rule, active = well fitted inhibition curve with a large enough effect; inconclusive = small, poorly fitted or top-dose-only effect; inactive = flat fitted curve, though single readings scatter.

Columns and labels:
Test in all cases: qHTS profiling for inhibitors of Plasmodium falciparum proliferation (AID 504749); also: nearly all actives have a fitted effect of over 60% in size
Conditions in all cases: P. falciparum in erythrocytes, SYBR Green DNA, 72 h; series mostly up to 28.7 µM
FAB9 = system: FAB9
Summary of the method: (§1)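 Each compound contacts P. falciparum-infected red blood cells for 72 h at 37 C; lysis buffer (Tris, EDTA, saponin, Triton X, SYBR Green I) is added and fluorescence measured next morning; values normalized to controls.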

GB4 = system: GB4
Summary of the method: as §1

HB3 = system: HB3
Summary of the method: as §1

JCK = system: JCK
Summary of the method: as §1

N140 = system: N140
Summary of the method: as §1

P93_24 = system: P93_24
Summary of the method: as §1

P94_40 = system: P94_40
Summary of the method: as §1

PAD = system: PAD
Summary of the method: as §1

PC15 = system: PC15
Summary of the method: as §1

ICS = system: ICS
Summary of the method: as §1

Measured: Potency
Potency is read from the fitted curve at half-maximal effect.

CC(C)OC(=O)Nc1ccc2nc(-c3cscn3)[nH]c2c1
not listed: ICS
inactive: all other assays above

CCCCCc1ccc(C)cc1O
active: ICS 7.08 µM
not listed: GB4
inactive: all other assays above

CCN(CC)CCOc1ccccc1OC
not listed: GB4
inactive: all other assays above

CCCC(CCC)C(=O)OC1C[C@H]2CC[C@@H](C1)[N+]2(C)C (stereo not given in full)
active: ICS 12.6 µM
inactive: FAB9 | JCK

Cn1c(O)c(N=NC(N)=S)c2ccccc21
inactive: FAB9 | JCK | PC15
active: ICS 11.2 µM

NC(=O)CC[C@@H]1NC(=O)[C@H](Cc2ccccc2)NC(=O)[C@H](Cc2ccc(O)cc2)NC(=O)[C@@H](N)CSSC[C@@H](C(=O)N2CCC[C@H]2C(=O)N[C@@H](CCCN=C(N)N)C(=O)NCC(N)=O)NC(=O)[C@H](CC(N)=O)NC1=O
active: ICS 8.91 µM
inactive: FAB9 | JCK | PC15

O=P(O)(O)OP(=O)(O)O
inactive: FAB9 | HB3 | P93_24 | PC15
active: N140 8.91 µM

CC(C)NCC(O)COc1ccccc1-n1cccc1 (stereo not given)
not listed: GB4 | PC15 | ICS
inactive: all other assays above

CO/N=C(/C(=O)N[C@@H]1C(=O)N2C(C(=O)O)=C(COC(N)=O)CS[C@H]12)c1ccco1
active: ICS 8.91 µM
not listed: GB4 | HB3 | P93_24
inactive: all other assays above

CNC(=O)[C@H](Cc1c[nH]c2ccccc12)NC(=O)[C@@H](CC(=O)NO)CC(C)C
inactive: JCK | PC15

O=C(c1cc2ccccc2o1)N1CCN(Cc2ccccc2)CC1
inactive: FAB9 | HB3 | ICS | JCK | P94_40 | PC15

CCSc1ccc2c(c1)N(CCCN1CCN(C)CC1)c1ccccc1S2
not listed: GB4 | ICS
inactive: all other assays above

OCc1ccccc1
active: ICS 2.24 µM | PC15 10 µM

C#C[C@]1(O)CC[C@@H]2[C@H]3CCC4=CC(=O)CC[C@H]4[C@H]3C(=C)C[C@@]21CC
not listed: GB4 | ICS
inactive: all other assays above

O=C(CCCN1CCC(C(=O)c2ccc(F)cc2)CC1)c1ccc(F)cc1
inactive: FAB9 | JCK | N140 | P93_24 | P94_40 | PAD

CCOC(=O)C1=C(COCCN)NC(C)=C(C(=O)OC)C1c1ccccc1Cl (stereo not given)
inactive: FAB9 | HB3 | JCK | PAD | PC15

Oc1cccc(O)c1O
active: ICS 3.98 µM
inactive: FAB9 | JCK | N140

CCCCCCCCCCCCCCCCOCCOCCOCCOCCOCCOCCOCCOCCOCCOCCOCCOCCOCCOCCOCCOCCOCCOCCOCCOCCO
active: HB3 7.08 µM | ICS 4.47 µM | N140 10 µM | P93_24 11.2 µM | PC15 11.2 µM

CC[C@H]1OC(=O)[C@H](C)[C@@H](O[C@H]2C[C@@](C)(OC)[C@@H](O)[C@H](C)O2)C(C)[C@@H](O[C@@H]2O[C@H](C)C[C@H](N(C)C)[C@@H]2O)[C@](C)(OC)C[C@@H](C)C(=O)[C@H](C)[C@@H](O)[C@]1(C)O (stereo not given in full)
inactive: JCK | N140 | P93_24 | P94_40 | PAD
active: ICS 10 µM

O=C(CCCN1CCN2CCCC2C1)c1ccc(F)cc1 (stereo not given)
active: N140 10 µM
not listed: GB4 | P93_24
inactive: all other assays above

CC(=O)c1ccc2c(c1)N(CCCN1CCN(CCO)CC1)c1ccccc1S2
active: GB4 8.49 µM | ICS 7.94 µM | P93_24 8.91 µM | P94_40 10 µM | PC15 11.2 µM

CSCCC(N)C(=O)O (stereo not given)
not listed: GB4 | P93_24
inactive: all other assays above

COc1ccc2c(c1)OC(C)(C)C(c1ccccc1)C2c1ccc(OCCN2CCCC2)cc1 (stereo not given)
active: GB4 4.78 µM | HB3 7.94 µM | ICS 2.82 µM | N140 5.01 µM | P93_24 5.01 µM | P94_40 6.31 µM | PAD 8.91 µM | PC15 11.2 µM

O=C(O[C@H]1CN2CCC1CC2)N1CCc2ccccc2[C@@H]1c1ccccc1
inactive: FAB9 | HB3 | JCK | N140 | P94_40 | PAD

CCN(CC)CCCC(C)Nc1cc(/C=C/c2ccccc2Cl)nc2cc(Cl)ccc12 (stereo not given)
active: GB4 4.78 µM | HB3 2 µM | ICS 0.398 µM | JCK 11.2 µM | N140 3.16 µM | P93_24 2 µM | P94_40 1.78 µM | PAD 1 µM | PC15 2 µM

Nc1ccc(N=Nc2ccccc2)c(N)n1
active: GB4 13.5 µM
not listed: FAB9 | N140
inactive: all other assays above

NC(N)=NCC1COc2ccccc2O1 (stereo not given)
inactive: FAB9 | JCK | N140 | P94_40 | PAD | PC15

COc1ccc2nc(NC(=O)Nc3ccccc3)sc2c1
active: ICS 7.94 µM
not listed: GB4 | N140
inactive: all other assays above

CCN(CC)CCC(=O)N1c2ccccc2Sc2ccc(C(F)(F)F)cc21
inactive: FAB9 | HB3 | JCK | N140 | P94_40 | PAD

CCCCC/C=C\C/C=C\C/C=C\CCCCC(=O)O
not listed: GB4 | ICS
inactive: all other assays above

CCC(=O)c1ccc2c(c1)N(CCCN1CCN(CCO)CC1)c1ccccc1S2
active: GB4 9.53 µM | HB3 7.94 µM | ICS 5.01 µM | N140 8.91 µM | P93_24 8.91 µM | P94_40 10 µM | PAD 8.91 µM | PC15 7.08 µM
inactive: JCK

CCCCCCCCCCCCCCCCCCCCCC(=O)Nc1ccn([C@@H]2O[C@H](CO)[C@@H](O)[C@@H]2O)c(=O)n1
not listed: GB4 | ICS
inactive: all other assays above

CSc1nc2cc(Oc3cccc(Cl)c3Cl)c(Cl)cc2[nH]1
active: GB4 12 µM | HB3 8.91 µM | N140 8.91 µM | P93_24 10 µM | P94_40 10 µM | PC15 8.91 µM

C/C(=C\C(=O)OCCCCCCCCC(=O)O)C[C@@H]1OC[C@H](C[C@@H]2O[C@H]2[C@@H](C)[C@H](C)O)[C@@H](O)[C@H]1O
inactive: PC15
active: P94_40 0.141 µM

CS(=O)(=O)c1ccc([C@@H](O)[C@@H](COC(=O)CN)NC(=O)C(Cl)Cl)cc1
inactive: FAB9 | HB3 | JCK | N140 | PAD | PC15

C=CC[N+]1([C@H]2C[C@H]3[C@@H]4CC[C@H]5C[C@H](O)[C@@H](N6CCOCC6)C[C@]5(C)[C@H]4CC[C@]3(C)[C@H]2OC(C)=O)CCCC1
active: P94_40 8.91 µM
inactive: FAB9 | JCK | PC15

CN1CCc2c(c3ccccc3n2Cc2ccccc2)C1
not listed: GB4 | P94_40
inactive: all other assays above

N#Cc1ccc2c(c1)N(CCCN1CCC(O)CC1)c1ccccc1S2
inactive: FAB9 | HB3 | JCK
active: N140 12.6 µM

O=c1n(CC2CO2)c(=O)n(CC2CO2)c(=O)n1CC1CO1 (stereo not given)
inactive: FAB9 | HB3 | JCK | N140 | PC15

CC(CN(C)C)CN1c2ccccc2Sc2ccc(C(F)(F)F)cc21 (stereo not given)
inactive: FAB9
active: ICS 10 µM | N140 11.2 µM | P93_24 10 µM | P94_40 5.01 µM

CN(C)C(=O)CCSC(SCCC(=O)O)c1cccc(/C=C/c2ccc3ccc(Cl)cc3n2)c1 (stereo not given)
active: ICS 11.2 µM | PAD 11.2 µM
inactive: FAB9 | JCK | PC15

CCN(CC)CCC(=O)N1c2ccccc2Sc2ccc(Cl)cc21
inactive: JCK | N140
active: P93_24 3.98 µM | P94_40 5.01 µM
